Test results from PubChem BioAssay (NCATS).
A number with no mark means an inactive call. Inconclusive results are not listed. Entries that show only a call come without a potency. Activity calls are given as the source filed them. The call rests on the fitted dose curve; in most records, active means well fitted inhibition curve with a large enough effect; inconclusive means small, poorly fitted or top-dose-only effect; inactive means flat fitted curve, though single readings scatter.

How the values were obtained:
[1] = target: Glutathione peroxidase 1 (Homo sapiens) (UniProt P07203); test: Primary qHTS Assay for Inhibitors of Recombinant Selenoprotein Glutathione Peroxidase 1 (GPX1) (AID 1845191); further: nearly all actives have a fitted effect of over 65% in size
Outline: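 GPX1 10 nM, GR 100 nM, GSH 1 mM, NADPH 0.5 mM, CHP 0.5 mM (final). 30-min cpd preincubation, RT. Ex340/Em450 read t=0, t=15 min.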

[2] = target: Luciferin 4-monooxygenase (Photinus pyralis) (UniProt P08659); test: Primary firefly luciferase (FLuc) qHTS assay for identification of artifact compounds. (AID 1845220); further: nearly all actives have a fitted effect of over 60% in size; on activity change, negative = inhibition: series mostly up to about 54 µM
Outline: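 In this counter-screen for luciferase artifacts, test compounds met substrate (10 uM each luciferin and ATP) before 10 nM enzyme started the reaction. Light output was measured 5 min later.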

[3] = target: Phospholipid hydroperoxide glutathione peroxidase GPX4 (Homo sapiens) (UniProt P36969); test: Primary qHTS Assay for Inhibitors of Recombinant Selenoprotein Glutathione Peroxidase 4 (GPX4) (AID 1845192); further: nearly all actives have a fitted effect of over 65% in size; on activity change, negative = inhibition: series mostly up to about 50 µM
Outline: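 qHTS, GR-coupled: GPX4 200 nM + cpd 30 min RT → GSH 1 mM, NADPH 0.5 mM, GR 100 nM → CHP 0.5 mM start; fluor 340/450 at t0 and t15 min; no-enzyme wells as control.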

Sequence of Phospholipid hydroperoxide glutathione peroxidase GPX4 (Homo sapiens) (P36969 whole entry, looked up): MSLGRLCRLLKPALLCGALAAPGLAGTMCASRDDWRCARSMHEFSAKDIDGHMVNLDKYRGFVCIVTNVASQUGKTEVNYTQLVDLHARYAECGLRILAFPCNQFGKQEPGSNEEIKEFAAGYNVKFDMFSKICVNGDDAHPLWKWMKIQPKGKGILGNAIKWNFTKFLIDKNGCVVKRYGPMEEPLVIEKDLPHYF
Sequence of Glutathione peroxidase 1 (Homo sapiens) (P07203 whole entry, looked up): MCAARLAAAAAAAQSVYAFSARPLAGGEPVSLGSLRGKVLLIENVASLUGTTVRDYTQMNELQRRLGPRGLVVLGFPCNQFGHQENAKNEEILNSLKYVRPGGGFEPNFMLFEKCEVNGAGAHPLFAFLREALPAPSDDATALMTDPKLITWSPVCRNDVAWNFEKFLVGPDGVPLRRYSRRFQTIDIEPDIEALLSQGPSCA

SMILES	outcome [1]	activity change, negative = inhibition [2]	Potency [1]	Potency [2]	Potency [3]
CN[C@@H](C)[C@H]1[C@H](O)C[C@@]2(C)[C@@H]3CC[C@H]4C(C)(C)[C@@H](NC)CC[C@@]45C[C@@]35CC[C@]12C	inactive [at 9.52 µM]	1.81% [at 11.6 µM]			
CC1=C[C@@H]2[C@@H]([C@@H](O)C[C@@]3(C)[C@H]2C[C@@H](C)[C@]3(O)C(=O)CO)[C@@]2(C)Cc3cnn(-c4ccccc4)c3C=C12			inactive	inactive	
N#Cc1ccc(Oc2ccc3c(c2)COB3O)cc1			inactive	inactive	inactive
CN1C(=O)C(Cc2c[nH]c3ccccc23)NC1=S (stereo unspecified)			inactive	inactive	inactive
COc1ccc(Cn2ccc3ccc(C(=O)NO)cc32)cc1			inactive	inactive	
COc1nc(C)cnc1NS(=O)(=O)c1cccnc1-c1ccc(-c2nnco2)cc1			inactive	inactive	inactive
Cc1cc(-c2ncc(CC(=O)Nc3ccc(-c4cnccn4)cn3)cc2C)ccn1			inactive	inactive	
C[C@H](c1ccc(F)cc1CCCC(=O)O)N(c1cc(F)ccc1F)S(=O)(=O)c1ccc(Cl)cc1			inactive	inactive	inactive
C[C@@H](NC(=O)c1ncnc(N)c1Cl)c1ncc(C(=O)Nc2cc(C(F)(F)F)c(Cl)cn2)s1			inactive	inactive	inactive
CC1(C)CC(=O)c2c(C(F)(F)F)nn(-c3ccc(C(N)=O)c(NC4CCC(O)CC4)c3)c2C1 (stereo unspecified)			inactive	inactive	inactive
Cc1cnc(-c2cc(N3CCN(C(=O)CCS(C)(=O)=O)CC3)ncc2Cl)c(C)c1			inactive	inactive	
CN1CCC(COc2cnc(-c3cccc(Cn4nc(-c5cccc(C#N)c5)ccc4=O)c3)nc2)CC1			inactive	inactive	
NC(=O)c1ccc(N(C(N)=O)c2c(F)cccc2F)nc1-c1ccc(F)cc1F			inactive	inactive	inactive
CN(C)CCOc1cc(-c2cn[nH]c2)ccc1NC(=O)C1COc2ccccc2O1 (stereo unspecified)			inactive	inactive	inactive
O=c1[nH]nc(OCCCc2ccc(Cl)cc2)c(NCc2cccnc2)c1Br			inactive	inactive	
Cc1cnc(Nc2cccc(CN3CCOCC3)c2)nc1Nc1cccc(S(=O)(=O)NC(C)(C)C)c1			inactive	inactive	inactive
COc1ccc(-c2ccc3ncc4c(c3c2)n(-c2ccc(N3CCNCC3)c(C(F)(F)F)c2)c(=O)n4C)cn1			inactive	inactive	inactive
CN1CCN(c2cccc(Nc3nc4c(-c5ccc(S(C)(=O)=O)cc5)cccn4n3)c2)CC1			inactive	inactive	inactive
CCC(=O)N1CCN(c2ccc(-n3c(=O)ccc4cnc5ccc(-c6cnc7ccccc7c6)cc5c43)cc2C(F)(F)F)CC1		2.1% [at 11.6 µM]	inactive		inactive
CN1c2ccccc2C(=O)N2CCc3c([nH]c4ccccc34)C21 (stereo unspecified)			inactive	inactive	
O[C@@H](COc1cccc2ncccc12)CN1CCN(C2c3ccccc3[C@@H]3[C@H](c4ccccc42)C3(F)F)CC1 (stereo partly specified)			inactive	inactive	
CC[C@H](CC#N)OC(=O)N[C@@H](C)c1cccc(NC(=O)Nc2ccc(-c3cnco3)c(OC)c2)c1			inactive	inactive	inactive
Cc1ccc2c(c1)C(=O)[C@]1(O)CCN(c3ccccc3)C1=N2			inactive	inactive	inactive
COC(=O)N1CCN(Cc2cccc(NC(=O)Nc3ccc(C)nc3)c2F)CC1			inactive	inactive	inactive
Cc1cccc2c1CC[C@H](CN1CCC(c3c(Cl)cccc3Cl)CC1)C[C@@H]2O			inactive	inactive	inactive
